PMC8384837, “Expanding the binding specificity for RNA recognition by a PUF domain”
Numbering of substitutions follows the chain as printed.

Columns and labels:
Test in all cases: yeast three-hybrid, YBZ-1, SC-Leu-His + 0.5 mM 3-AT, 4 days
Conditions in all cases: tags: N-Gal4 AD-HA kept; label: inside an RPR1-promoter hybrid RNA with tandem MS2 sites; ssRNA
[1] = target: PUM1 PUF domain R1-RCC (Homo sapiens, UniProt Q14671 828-1176, S863R;R864C;Q867C)
How it was run: (§1)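 The interaction score is the logarithmic change in variant frequency from input to selection. It uses log2, with a pseudocount of 1 for absent variants, and frequencies came from PCR-amplified, Illumina-sequenced repeat regions. The libraries were Pumilio-1 PUF domains randomized at the three base-contacting residues per repeat, co-expressed with matching RNA elements in strain YBZ-1 (LexA–MS2 coat fusion, HIS3 reporter). Plating lasted four days on SC-Leu (input) or SC-Leu-His + 0.5 mM 3-AT (selection).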

[2] = target: PUM1 PUF domain R1-VRR (Homo sapiens, UniProt Q14671 828-1176, S863V;Q867R)
How it was run: as §1

[3] = target: PUM1 PUF domain R1-KCN (Homo sapiens, UniProt Q14671 828-1176, S863K;R864C;Q867N)
How it was run: as §1

[4] = target: PUM1 PUF domain R5-DRD (Homo sapiens, UniProt Q14671 828-1176, C1007D;Q1011D)
How it was run: as §1

[5] = target: PUM1 PUF domain R5-SLC (Homo sapiens, UniProt Q14671 828-1176, C1007S;R1008L;Q1011C)
How it was run: as §1

[6] = target: PUM1 PUF domain R8-KFC (Homo sapiens, UniProt Q14671 828-1176, N1122K;Y1123F;Q1126C)
How it was run: as §1

[7] = target: PUM1 PUF domain R8-CFR (Homo sapiens, UniProt Q14671 828-1176, N1122C;Y1123F;Q1126R)
How it was run: as §1

[8] = target: PUM1 PUF domain R8-TRK (Homo sapiens, UniProt Q14671 828-1176, N1122T;Y1123R;Q1126K)
How it was run: as §1

[9] = target: PUM1 PUF domain R3-LNS (Homo sapiens, UniProt Q14671 828-1176, C935L;R936N;Q939S)
How it was run: as §1

[10] = target: PUM1 PUF domain R5-RLQ (Homo sapiens, UniProt Q14671 828-1176, C1007R;R1008L)
How it was run: as §1

[11] = target: T1, PUM1 PUF domain R6-CFN (Homo sapiens, UniProt Q14671 828-1176, N1043C;Y1044F;Q1047N)
T1 sequence: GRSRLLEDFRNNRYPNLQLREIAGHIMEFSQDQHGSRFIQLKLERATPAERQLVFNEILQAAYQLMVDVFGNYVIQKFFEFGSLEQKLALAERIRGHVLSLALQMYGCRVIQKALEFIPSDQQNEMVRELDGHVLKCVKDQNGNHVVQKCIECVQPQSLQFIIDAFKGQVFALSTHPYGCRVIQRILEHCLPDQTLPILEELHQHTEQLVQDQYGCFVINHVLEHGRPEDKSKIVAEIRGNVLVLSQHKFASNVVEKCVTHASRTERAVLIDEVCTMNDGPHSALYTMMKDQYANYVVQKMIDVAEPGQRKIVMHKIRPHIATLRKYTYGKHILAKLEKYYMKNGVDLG
How it was run: as §1

[12] = target: PUM1 PUF domain R4-NNL (Homo sapiens, UniProt Q14671 828-1176, H972N;Q975L)
How it was run: as §1

[13] = target: PUM1 PUF domain R4-SPN (Homo sapiens, UniProt Q14671 828-1176, N971S;H972P;Q975N)
How it was run: as §1

[14] = target: PUM1 PUF domain R4-NNC (Homo sapiens, UniProt Q14671 828-1176, H972N;Q975C)
How it was run: as §1

[15] = target: T2, PUM1 PUF domain R6-CWC (Homo sapiens, UniProt Q14671 828-1176, N1043C;Y1044W;Q1047C)
T2 sequence: T1 sequence with F217W, N220C
How it was run: as §1

[16] = target: PUM1 PUF domain R8-PYW (Homo sapiens, UniProt Q14671 828-1176, N1122P;Q1126W)
How it was run: as §1

[17] = target: T3, PUM1 PUF domain R6-RRE (Homo sapiens, UniProt Q14671 828-1176, N1043R;Y1044R;Q1047E)
T3 sequence: T1 sequence with C216R, F217R, N220E
How it was run: as §1

[18] = target: PUM1 PUF domain R7-SRR (Homo sapiens, UniProt Q14671 828-1176, N1080R;E1083R)
How it was run: as §1

[19] = target: PUM1 PUF domain R7-ERK (Homo sapiens, UniProt Q14671 828-1176, S1079E;N1080R;E1083K)
How it was run: as §1

[20] = target: PUM1 PUF domain R7-KHS (Homo sapiens, UniProt Q14671 828-1176, S1079K;N1080H;E1083S)
How it was run: as §1

For “GGCUAGAACUAGUGGAUCCCCCGGCGCCCGGCGGCUCGAGCCCGGGUAAGUGUAAAUUGUCUGCAUGCCGCCGGGCGCCAUGCCUGCAGGUCGACUCUAGAAAACAUG”, the binding signal [1] was 2.58 log2 enrichment (interaction score), the binding signal [2] was 1.88 log2 enrichment (interaction score) and the binding signal [3] was 3.67 log2 enrichment (interaction score).

“GGCUAGAACUAGUGGAUCCCCCGGCGCCCGGCGGCUCGAGCCCGGGUAAGUGUGAAUAGUCUGCAUGCCGCCGGGCGCCAUGCCUGCAGGUCGACUCUAGAAAACAUG” was tested, and the binding signal [4] was 4.33 log2 enrichment (interaction score) and the binding signal [5] was 2.98 log2 enrichment (interaction score).

For “GGCUAGAACUAGUGGAUCCCCCGGCGCCCGGCGGCUCGAGCCCGGGUAAGCGUAAAUAGUCUGCAUGCCGCCGGGCGCCAUGCCUGCAGGUCGACUCUAGAAAACAUG”, the binding signal [6] was 6.35 log2 enrichment (interaction score), the binding signal [7] was 4.3 log2 enrichment (interaction score) and the binding signal [8] was 3.25 log2 enrichment (interaction score).

For “GGCUAGAACUAGUGGAUCCCCCGGCGCCCGGCGGCUCGAGCCCGGGUAAGUGUAAUUAGUCUGCAUGCCGCCGGGCGCCAUGCCUGCAGGUCGACUCUAGAAAACAUG”, the binding signal [9] was 3.52 log2 enrichment (interaction score).

With “GGCUAGAACUAGUGGAUCCCCCGGCGCCCGGCGGCUCGAGCCCGGGUAAGUGUCAAUAGUCUGCAUGCCGCCGGGCGCCAUGCCUGCAGGUCGACUCUAGAAAACAUG” the binding signal [10] was 2.19 log2 enrichment (interaction score).

“GGCUAGAACUAGUGGAUCCCCCGGCGCCCGGCGGCUCGAGCCCGGGUAAGUGAAAAUAGUCUGCAUGCCGCCGGGCGCCAUGCCUGCAGGUCGACUCUAGAAAACAUG” was tested, and the binding signal [11] was 5.35 log2 enrichment (interaction score).

In the case of “GGCUAGAACUAGUGGAUCCCCCGGCGCCCGGCGGCUCGAGCCCGGGUAAGUGUAUAUAGUCUGCAUGCCGCCGGGCGCCAUGCCUGCAGGUCGACUCUAGAAAACAUG”, the binding signal [12] is reported as 3 log2 enrichment (interaction score), the binding signal [13] is reported as 4.43 log2 enrichment (interaction score) and the binding signal [14] is reported as 3.85 log2 enrichment (interaction score).

With “GGCUAGAACUAGUGGAUCCCCCGGCGCCCGGCGGCUCGAGCCCGGGUAAGGGUAAAUAGUCUGCAUGCCGCCGGGCGCCAUGCCUGCAGGUCGACUCUAGAAAACAUG” the binding signal [6] was 2.66 log2 enrichment (interaction score).

With “GGCUAGAACUAGUGGAUCCCCCGGCGCCCGGCGGCUCGAGCCCGGGUAAGUGUAAGUAGUCUGCAUGCCGCCGGGCGCCAUGCCUGCAGGUCGACUCUAGAAAACAUG” the binding signal [9] was 4.27 log2 enrichment (interaction score).

“GGCUAGAACUAGUGGAUCCCCCGGCGCCCGGCGGCUCGAGCCCGGGUAAGUGUACAUAGUCUGCAUGCCGCCGGGCGCCAUGCCUGCAGGUCGACUCUAGAAAACAUG” was tested, and the binding signal [13] was 1.41 log2 enrichment (interaction score).

For “GGCUAGAACUAGUGGAUCCCCCGGCGCCCGGCGGCUCGAGCCCGGGUAAGUGUAAAUGGUCUGCAUGCCGCCGGGCGCCAUGCCUGCAGGUCGACUCUAGAAAACAUG”, the binding signal [1] was 2.4 log2 enrichment (interaction score).

In the case of “GGCUAGAACUAGUGGAUCCCCCGGCGCCCGGCGGCUCGAGCCCGGGUAAGUGUUAAUAGUCUGCAUGCCGCCGGGCGCCAUGCCUGCAGGUCGACUCUAGAAAACAUG”, the binding signal [10] is reported as 1.58 log2 enrichment (interaction score).

In the case of “GGCUAGAACUAGUGGAUCCCCCGGCGCCCGGCGGCUCGAGCCCGGGUAAGUGUAAAUAGUCUGCAUGCCGCCGGGCGCCAUGCCUGCAGGUCGACUCUAGAAAACAUG”, the binding signal [6] is reported as 2.49 log2 enrichment (interaction score), the binding signal [12] is reported as 3.79 log2 enrichment (interaction score) and the binding signal [15] is reported as 3 log2 enrichment (interaction score). For the same sequence, the binding signal [7] was 4.47 log2 enrichment (interaction score), the binding signal [16] was 3.3 log2 enrichment (interaction score) and the binding signal [8] was 2.15 log2 enrichment (interaction score). The binding signal [5] was 0.65 log2 enrichment (interaction score), the binding signal [13] was 2.58 log2 enrichment (interaction score) and the binding signal [17] was 4.26 log2 enrichment (interaction score). For the same sequence, the binding signal [14] was 2.42 log2 enrichment (interaction score).

In the case of “GGCUAGAACUAGUGGAUCCCCCGGCGCCCGGCGGCUCGAGCCCGGGUAAGUCUAAAUAGUCUGCAUGCCGCCGGGCGCCAUGCCUGCAGGUCGACUCUAGAAAACAUG”, the binding signal [18] is reported as 2.92 log2 enrichment (interaction score), the binding signal [19] is reported as 5.87 log2 enrichment (interaction score) and the binding signal [20] is reported as 3.33 log2 enrichment (interaction score).

“GGCUAGAACUAGUGGAUCCCCCGGCGCCCGGCGGCUCGAGCCCGGGUAAGUGUAAAUCGUCUGCAUGCCGCCGGGCGCCAUGCCUGCAGGUCGACUCUAGAAAACAUG” was tested, and the binding signal [2] was 2.85 log2 enrichment (interaction score).

In the case of “GGCUAGAACUAGUGGAUCCCCCGGCGCCCGGCGGCUCGAGCCCGGGUAAGUAUAAAUAGUCUGCAUGCCGCCGGGCGCCAUGCCUGCAGGUCGACUCUAGAAAACAUG”, the binding signal [20] is reported as 2.08 log2 enrichment (interaction score).

For “GGCUAGAACUAGUGGAUCCCCCGGCGCCCGGCGGCUCGAGCCCGGGUAAGUUUAAAUAGUCUGCAUGCCGCCGGGCGCCAUGCCUGCAGGUCGACUCUAGAAAACAUG”, the binding signal [18] was 2.68 log2 enrichment (interaction score).
